USP17 block: inhibitors of human USP17 deubiquitinase; inhibition, % at 50 µM; A8MUK1; purified USP17, Ub-rhodamine cleavage fluorescence, 3 h; AID 1645855; 47,000 tested, 6.5% active
Target sequence (A8MUK1 whole entry, looked up): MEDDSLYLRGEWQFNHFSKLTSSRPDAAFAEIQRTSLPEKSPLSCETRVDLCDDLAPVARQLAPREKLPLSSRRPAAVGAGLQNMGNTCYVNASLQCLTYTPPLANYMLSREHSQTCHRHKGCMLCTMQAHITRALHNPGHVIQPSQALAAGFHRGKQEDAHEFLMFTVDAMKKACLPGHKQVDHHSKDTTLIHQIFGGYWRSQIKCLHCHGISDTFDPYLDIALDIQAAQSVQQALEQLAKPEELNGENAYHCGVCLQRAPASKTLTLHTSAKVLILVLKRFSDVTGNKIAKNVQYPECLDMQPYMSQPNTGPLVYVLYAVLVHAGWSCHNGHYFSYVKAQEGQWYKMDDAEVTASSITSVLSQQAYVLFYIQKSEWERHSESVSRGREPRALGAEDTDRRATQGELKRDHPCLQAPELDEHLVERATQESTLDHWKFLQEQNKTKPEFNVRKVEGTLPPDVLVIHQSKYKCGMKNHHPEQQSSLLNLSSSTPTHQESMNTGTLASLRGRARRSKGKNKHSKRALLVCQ
USP30 block: human USP30 deubiquitinase inhibition. 47,000 tested, 5.3% active. inhibition, % at 25 µM. Q70CQ3. purified USP30, Ub-rhodamine cleavage fluorescence. AID 1645860
USP8 inh: inhibitors of human USP8 deubiquitinase. inhibition, % at 20 µM. P40818. purified USP8, Ub-rhodamine cleavage fluorescence, 30 min. 47,000 tested, 4.2% active
The depositor's hits bear a star; i = inactive; nt = no result shown. A selection: hits, their analogues and other compounds. The true share with any hit is near 12%. No stated cut-off is given here; in the data, active means inhibition above about 30%; inactive means the rest.

SMILES	USP17 block	USP30 block	USP8 inh
COc1ccc(NC(=O)N2CCn3cccc3C2c2ccc(F)cc2)cc1 (stereo unspecified)	-64.4	-484.9	-186.0
c1ccc(-c2n[nH]c(C3CCCN3)n2)cc1 (stereo unspecified)	-10.0	-2.2	-46.6
Cc1noc(-c2cc3c(ccc4ccccc43)oc2=O)n1	42.2*	-15.7	-10.8
Cc1cc(C(=O)N2CCC3(COCc4cnc(-c5ccccc5)nc43)C2)no1 (stereo unspecified)	-11.0	2.7	-21.0
COc1ccc(S(=O)(=O)N2CCCCC2)cc1NC(=O)c1ccc(N2CCCC2=O)cc1	50.0*	26.9	11.2
CSc1ccc(NC(=O)C2CCCN(c3cnc4nccnc4c3)C2)cc1 (stereo unspecified)	-39.7	i	-101.5
CC(C)n1ccc(-c2cc(C(=O)N3CCCN(C)CC3)c3ccccn23)n1	-70.6	-139.7	-166.5
O=C(Cc1ccccc1[N+](=O)[O-])Nc1cnn(Cc2ccc(F)cc2)c1	-28.4	31.7*	-142.6
COc1ccc(NS(=O)(=O)c2ccc(Cl)c(NC(=O)CCOc3cc(C)ccc3C)c2)cc1	-11.2	15.7	-137.7
COCCN1CC2(CCN(S(=O)(=O)c3ccccc3)CC2)C2(CCN(C)C2=O)C1 (stereo unspecified)	-21.7	-11.7	-72.8
Cc1cccc(NC(=O)C2CCCN(S(=O)(=O)c3cccnc3)C2)c1C (stereo unspecified)	6.2	8.0	-0.5
C/C(=C\c1ccccc1)CN1CCC(O)(c2ccc(C)cc2)CC1	12.8	11.7	34.4*
Cc1cc(C(=O)N2CC(C(=O)Nc3cccc(-c4csc(C)n4)c3)C2)no1	-16.6	-16.5	-67.0
CNC(C(=O)NC(CO)Cc1c[nH]c2ccccc12)C(C)C (stereo unspecified)	11.6	23.9	-0.3
CCCCOc1ccc(-c2nc(SCC(=O)Nc3cccc(OC)c3)c3c4c(sc3n2)COC(C)(C)C4)cc1	11.5	13.5	12.2
O=C(CN(Cc1ccccc1)S(=O)(=O)c1ccccc1)NCc1ccccc1Cl	7.6	12.3	3.9
COc1cnc(CSc2ncccn2)cc1OCC(=O)Nc1cccc(F)c1	-6.6	32.3*	-60.9
Cc1[nH]c(C(=O)Nc2cccc(F)c2)c(C)c1S(=O)(=O)N1CCCC1	-5.7	-60.0	15.6
CCCCCn1c(=O)c2sccc2n2c(CCC(=O)NC3CCCCCC3)nnc12	35.5*	27.4	19.5
CC1CC(=O)c2c(O)cccc2O1 (stereo unspecified)	0.4	12.4	12.5
Cc1occ2c1C(=O)c1c(O)ccc(O)c1C2	94.8*	57.5*	83.6*
COc1ccc(NC(=O)CCNS(=O)(=O)c2ccc3c(c2)CCC(=O)N3)cc1OC	0.0	13.3	-1.1
COc1ccc(Sc2cc(C(F)(F)F)nc(-c3ccccn3)n2)cc1	-5.8	17.5	-20.3
COCCNC(=O)C1(C)Cn2nc(-c3ccco3)cc2C(=O)N1c1ccc(OC)cc1 (stereo unspecified)	-13.9	-18.6	0.1
CC1(c2ncc(CNC(=O)c3ccn[nH]3)cn2)CCCCO1 (stereo unspecified)	0.4	-3.4	-3.5
SMILES	USP17 block	USP30 block	USP8 inh
CCN1C[C@H]2C3(CCN(C(=O)Nc4ccncc4)CC3)CC[C@@]2(C(=O)N(C)C)C1	-13.9	-14.9	-59.6
Cc1ccc(OCC(=O)Nc2cccn3nc(-c4cccnc4)nc23)cc1	-28.4	-84.4	-68.1
CC1(C)CC(=O)C2=C(C1)Nc1ccccc1N(C(=O)C(F)(F)F)C2c1cccs1 (stereo unspecified)	64.1*	-37.5	89.1*
Cc1ccccc1NC(=O)N1CCN(Cc2ccc3nccnc3c2)CC1	9.2	-1.1	-10.1
Cc1ccc(NC(=O)c2cc3c(s2)-c2ccccc2OC3)c(Cl)c1	26.6	41.4*	27.6
CC(=O)N1CCc2cc(Br)cc(S(=O)(=O)Nc3cc(C)cc(C)c3)c21	46.5*	-2.0	-30.7
CC1=CCC2C3(C)C=CC(=O)C(C)(C)C3CCC2(C)C12Cc1c(c(C)c(C)oc1=O)O2 (stereo unspecified)	-7.0	-2.5	-6.3
O=C(Cn1c(-c2nc(-c3ccccc3)no2)cccc1=O)N1CCCC1	0.0	6.5	3.5
O=C(c1ccccc1F)N1CCC(c2[nH]nc3nccnc23)CC1	17.3	35.4*	0.7
Cc1cc(C)c(NC(=O)Cn2c(=O)n(Cc3ccccc3)c(=O)c3nn(C)cc32)c(C)c1	67.7*	85.3*	41.4*
Cc1nc2c(c(=O)[nH]1)CC[C@@H]1CN(C(=O)C3CCCCC3)C[C@H]21	1.2	-15.5	0.1
CCOC(=O)c1noc2ncnc(N3CCc4ccccc43)c12	8.1	-0.9	-13.1
COc1ccc(-n2nnc(C(=O)N3CCC4(CC3)OCCO4)n2)cc1	12.3	9.1	13.3
CC1(C)OC(=O)[C@]2(C)C[C@@H](C(=O)Nc3cccc4cccnc34)[C@@]1(C)N2	-5.1	-0.8	-4.3
O=C(C(c1ccccc1)C1CCCC1)N1CCc2nc(N3CCCCC3)[nH]c(=O)c2C1 (stereo unspecified)	0.5	0.7	2.6
Cc1nc2ccc(C(=O)N3CCCC3c3nc(C)c4c(n3)N(CC(C)C)C(=O)C4)cc2s1 (stereo unspecified)	42.4*	-11.1	88.7*
COc1ccc(-c2cc(C(=O)Nc3ccnn3Cc3ccccc3)no2)cc1	36.5*	32.0*	0.1
Cc1nc(-c2ncc(C)[nH]2)cc(C2CCCN(Cc3cncs3)C2)n1 (stereo unspecified)	-9.0	-17.7	-49.1
Cc1nc(COc2ccccc2)sc1C(=O)NC1CCCC1	39.4*	15.1	15.3
Cc1ccc(COc2cc(C(=O)NCc3ccccc3)c3ccccc3n2)cc1	-19.5	0.9	-26.5
O=C1NC2(CCN(C(=O)Cc3ccccc3)CC2)N=C1c1ccc(Cl)cc1	-24.0	-23.2	-39.9
Cn1nccc1C(=O)NC(C(=O)N1CCCc2ccccc21)c1ccccc1 (stereo unspecified)	8.1	18.0	12.9
Cc1ccccc1NC(=O)CC1C(=O)N(C2CCCC2)c2nc3ccccc3n21 (stereo unspecified)	16.2	30.2*	1.2
Cn1nnc2c(N3CCC(C(N)=O)(N4CCCCC4)CC3)nc(Cc3ccc(Cl)cc3Cl)nc21	-17.4	-11.5	-9.7
Cc1ccccc1NC(=O)Cn1c(N2CCOCC2)nc2cc(C)n(C)c2c1=O	36.4*	62.3*	4.8
SMILES	USP17 block	USP30 block	USP8 inh
O=C(c1ncccn1)N1CCCCC1c1ncc(Cc2ccccc2)o1 (stereo unspecified)	6.3	1.1	2.2
COc1ccc(N2C(=O)[C@@H]3Cc4c([nH]c5ccccc45)C(C)(C)N3C2=O)c(OC)c1	47.0*	-21.7	-9.1
Cc1ccc(Nc2nc(O)c(CC(=O)Nc3ccc(C)cc3C)s2)cc1	36.7*	8.6	45.9*
CNCC(=O)N1CCCC1c1ccnc(Nc2cnccn2)n1 (stereo unspecified)	-20.5	-100.8	-18.0
CCn1c(=O)c2nscc2n(CC(=O)Nc2ccc(C)cc2Cl)c1=O	4.7	nt	-3.6
Cc1cccc(CNC(=O)Cn2cc(-c3nnco3)c3ccccc32)c1	45.9*	10.6	-1.3
Cc1cc(OCC(=O)Nc2ccccc2)nc(N2CCCCCC2)n1	12.7	26.4	20.7
CC1CCCC(C)N1CCCNC(=O)c1ccc2c(c1)NC(=O)C1CCCN21 (stereo unspecified)	-110.1	-498.7	-13.0
O=C([C@@H]1CCCN1C1=NS(=O)(=O)c2ccccc21)N1CCN(c2ccccc2)CC1	-6.5	-0.1	-0.2
Cc1noc(NS(=O)(=O)c2ccc(NC(=O)COc3ccc(N(C)C(=O)c4ccc(Cl)cc4)cc3)cc2)c1C	-27.6	nt	5.3
COc1ccc(C2[C@@H]3CCCC[C@]3(O)CCN2C(=O)/C=C/c2ccc3c(c2)OCO3)cc1 (stereo partly specified)	-0.9	1.3	-47.5

From PubChem BioAssay
